# Source: PubChem BioAssay
# Assay: probe aLefty1 binding on compound microarray – biochemical, small-molecule microarray, 635/667 nm fluorescence, primary screen (AID 1153);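 also: score merges spot fluorescence with signal-to-noise ratio from the scanned slide images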
# Details: higher = more signal
row,SMILES,composite z-score
1,CN(C)C(=O)[C@]1(Cc2ccccc2N=[N+]=[N-])N=C(c2ccc(OCCCO)cc2)O[C@@H]1c1ccccc1,0.112
2,CCCCCC1=C2CNC(CCC)(C(=O)OC)C=C2C(C)C1=O (centres undefined),0.358
3,COCCOC(=O)N1C(=O)[C@@]2(c3cc(C#CCCO)ccc31)[C@H](C(=O)N1CCc3cc(OC)c(OC)cc3C1)[C@H]1C(=O)O[C@H](c3ccccc3)[C@H](c3ccccc3)N1[C@@H]2c1ccc(O)cc1,0.88
4,O=C(NCc1ccccc1)[C@@]1(Cc2ccccc2)N=C(c2ccc(OCCCO)cc2)O[C@H]1c1ccccc1,0.609
5,CC(C)c1ccc(NN2C(C(O)c3cc(C(F)(F)F)cc(C(F)(F)F)c3)C=CC3C(=O)N(c4ccccc4)C(=O)C32)cc1 (centres undefined),-0.101
6,CN1C(=O)[C@]2(Cc3ccccc3)N=C(c3ccc(OCCCO)cc3)O[C@@H]2c2ccccc21,-0.157
7,CC(C)(C)OC(=O)CC[C@]1(C(=O)NCC(O)CO)COC(c2ccc(OCCCO)cc2)=N1 (some centres undefined),0.149
8,CCOC(=O)C[C@H]1[C@H](OC(=O)c2cc3ccccc3oc2=O)[C@@H](NC(=O)Cc2ccc(OC)cc2)c2cc(OCCCO)ccc2N1C(=O)c1ccccc1,0.0942
9,COc1ccc(CCNC(=O)[C@@]2(Sc3ccc(C)cc3)CC(=O)N(C3CCCCC3)[C@@H]2c2ccc(CO)cc2I)cc1,0.0889
10,COc1ccc(C(=O)O[C@H]2CC[C@]3(C)C4=C(CCC3C2(C)C)[C@]2(C)CC[C@H]([C@H](C)CCCC(C)C)[C@@]2(C)CC4)cc1 (some centres undefined),-0.192
11,CCOC(=O)C[C@H]1[C@H](OC(=O)Cc2ccc3c(c2)OCO3)[C@@H](NC(=O)c2ccc3ccccc3c2)c2cc(OCCCO)ccc2N1C(=O)c1ccccc1,0.0479
12,CCN(CC)c1ccc(N2CC=CC34O[C@@H]5/C=C\CCCOC(=O)C5[C@H]3C(=O)N(CCO)[C@@H]4C2=O)cc1 (some centres undefined),0.0999
13,C=CCNC(=O)[C@@H]1[C@H]2C(=O)O[C@H](c3ccccc3)[C@H](c3ccccc3)N2[C@H](c2ccccc2OCCO)[C@@]12C(=O)N(C(=O)OCCOC)c1ccc(C#CCNC(N)=O)cc12,0.395
14,O=C1C[C@]2(c3ccc([N+](=O)[O-])cc3)C(=O)N(CCN3CCOCC3)c3cc(CO)ccc3[C@H]2N1C1CCCCC1,-0.0108
15,CN1C(=O)C2C=CC(C(O)C3CC=CCC3)N(NC(=O)OC(C)(C)C)C2C1=O (centres undefined),-0.168
16,COCCCNC(=O)C1N=C(c2ccc(OCCCO)cc2)N(c2ccccc2)O1 (centres undefined),-0.265
17,C=C(COC)/C(=C/C[C@H](OC(=O)c1ccncc1)c1ccc(OCCO)cc1)c1cnc2ccccc2c1,0.062
18,C=CC[C@@]1(C(=O)N(C)C)N=C(c2ccc(OCCCO)cc2)O[C@@H]1c1ccccc1N=[N+]=[N-],0.57
19,C=CCOC(=O)[C@H]1[C@@H]2C(=O)O[C@@H](c3ccccc3)[C@@H](c3ccccc3)N2[C@@H](c2ccc(OCCOC(=O)[C@@H]3C[C@@H]4C(=O)N[C@@H](CCCC[N+](C)(C)C)C(=O)N4[C@@H]3c3ccc(O)cc3)cc2)[C@]12C(=O)Nc1ccccc12,0.0104
20,O=C1NC(=O)C2C1C=CC(C(O)c1cccc3ccccc13)N2Nc1ccccn1 (centres undefined),0.137
21,COc1ccc(C(=O)Nc2cccc(CN3C(=O)[C@]4(O[C@H](CCO)[C@@H]([Si](C)(C)c5ccc(OC)cc5)[C@@H]4C)c4ccccc43)c2)cc1,0.0698
22,COC(=O)c1c(CC[C@@H](CO)NC(=O)N2CCC[C@H]2Cn2cc(-c3ccccn3)nn2)oc(C(C)=O)c1C(=O)OC,-0.101
23,C=CCN1C(=O)[C@]2(O[C@H](CCO)[C@@H]([Si](C)(C)c3ccc(OC)cc3)[C@@H]2C)c2cc(N3C(=O)c4cccc5cccc3c45)ccc21,0.178
24,O=C(NCc1ccccc1)[C@@]1(CCS(=O)(=O)c2ccccc2)N=C(c2ccc(OCCCO)cc2)O[C@H]1c1ccccc1,0.351
25,CC(C)C(=C=CC[C@@H](O)c1ccccc1OCCO)CCO,-0.0501
26,O=C(NCC(F)(F)F)[C@@H]1c2ccccc2C(=O)N(C2CCCCC2)[C@H]1c1ccc(CO)cc1,-0.146
27,CN1C(=O)C2C=CC(C(O)c3cccs3)N(Nc3ccccc3)C2C1=O (centres undefined),0.206
28,COc1cc2c(cc1O)C(C1CC1)N(Cc1cc3c(cc1Br)OCO3)CC2 (centres undefined),-0.263
29,COCCOC(=O)N1C(=O)[C@@]2(c3cc(C#CCCO)ccc31)[C@H](c1ccc(OCCO)cc1)N1[C@H](c3ccccc3)[C@H](c3ccccc3)OC(=O)[C@H]1[C@@H]2C(=O)N1CCN(c2ncccn2)CC1,0.372
